The record followed here is PubChem BioAssay.

Assay [1] in a line: antimalarial activity against Dd2 strain (AID 2302;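 active = growth inhibition above 50% at the single 2 µM test dose, taken to imply half-maximal potency below 2 µM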;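 also: 0% = DMSO untreated growth and 100% = chloroquine plus artemisinin killed control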). The following applies: P. falciparum Dd2 in RBCs, LDH growth readout, 72 h; at 2 µM; stronger effect = higher value.
Assay [2] in a line: HepG2 cytotoxicity, primary screen, cytotoxicity control for P. falciparum antimalarial project, cell-based, ATP luminescence (AID 2303;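 active = inhibition above 50%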;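 also: 0% = DMSO wells and 100% = digitonin-killed cells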). The following applies: HepG2 viability, 24-48 h, at 10 µM, stronger effect = higher value.
Assay [3] concerns the target L-lactate dehydrogenase (Plasmodium falciparum (isolate CDC / Honduras)) (UniProt Q27743). Put plainly: PfLDH activity inhibition – cell lysate, 3D7 strain, counter-screen for P. falciparum growth inhibition project (AID 2304).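 Also: 0% = vehicle and 100% = reference inhibitor.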 To be noted: P. falciparum 3D7 crude extract, LDH APAD/NBT absorbance; at 2 µM; stronger effect = higher value. A general note: Counterscreens check selectivity or assay interference.

Assay [4] can be described thus: inhibition of 3D7 malaria parasite growth – strain 3D7 (AID 2306).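 Also: 0% = DMSO wells and 100% = chloroquine plus artemisinin control wells.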 The following applies: P. falciparum 3D7 erythrocytic growth, LDH absorbance, 72 h; at 2 µM; stronger effect = higher value.
Assay [5] has as its target Calcium-dependent protein kinase 1 (Plasmodium falciparum (isolate 3D7)) (UniProt P62344). Put plainly: PfCDPK1 kinase inhibitors, biochemical, TCAMS library (AID 1159585; cut-off not given, nearly all actives have IC50 up to about 0.98 µM;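 also: inhibitors leave more ATP so luminescence rises with inhibition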). The following applies: recombinant PfCDPK1, Kinase-Glo ATP depletion luminescence.
Assay [6] concerns the target Plasmodium falciparum protein kinase 6 (PK6, PF3D7_1337100) (UniProt Q8IDW1). Put plainly: PfPK6 kinase inhibitors, biochemical, TCAMS library (AID 1159586). The following applies: recombinant PfPK6, Kinase-Glo ATP depletion luminescence. A general note: Kinase-Glo reads ATP consumption through a luciferase reaction.
In assay [7] the target is Protein kinase 7 (PK7), Plasmodium falciparum 3D7 (PF3D7_0213400) (UniProt Q7YTF7). Put plainly: inhibition of Plasmodium PK7 catalytic activity – biochemical, TCAMS antimalarial set, Kinase-Glo luminescence (AID 1159587). To be noted: recombinant PfPK7, Kinase-Glo ATP depletion luminescence.
Chain of Protein kinase 7 (PK7), Plasmodium falciparum 3D7 (PF3D7_0213400) (Q7YTF7 1-343): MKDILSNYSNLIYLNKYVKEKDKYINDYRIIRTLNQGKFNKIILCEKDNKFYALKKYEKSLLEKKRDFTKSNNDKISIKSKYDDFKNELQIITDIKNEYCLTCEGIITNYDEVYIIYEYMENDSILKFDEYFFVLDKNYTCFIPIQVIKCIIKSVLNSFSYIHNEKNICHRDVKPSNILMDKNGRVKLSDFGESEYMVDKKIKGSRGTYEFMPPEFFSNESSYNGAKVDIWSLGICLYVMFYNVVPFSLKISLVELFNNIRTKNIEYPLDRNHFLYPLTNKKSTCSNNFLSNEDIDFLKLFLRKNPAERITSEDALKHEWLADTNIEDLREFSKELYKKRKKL
Assay [8] deals with Calcium-dependent protein kinase 4 (Plasmodium falciparum (isolate 3D7)) (UniProt Q8IBS5). Put plainly: PfCDPK4 kinase inhibitors, biochemical, TCAMS library (AID 1159588; cut-off not given, nearly all actives have IC50 up to about 0.91 µM). The following applies: recombinant PfCDPK4, Kinase-Glo ATP depletion luminescence.
Chain of Calcium-dependent protein kinase 4 (Plasmodium falciparum (isolate 3D7)) (Q8IBS5 whole entry, looked up): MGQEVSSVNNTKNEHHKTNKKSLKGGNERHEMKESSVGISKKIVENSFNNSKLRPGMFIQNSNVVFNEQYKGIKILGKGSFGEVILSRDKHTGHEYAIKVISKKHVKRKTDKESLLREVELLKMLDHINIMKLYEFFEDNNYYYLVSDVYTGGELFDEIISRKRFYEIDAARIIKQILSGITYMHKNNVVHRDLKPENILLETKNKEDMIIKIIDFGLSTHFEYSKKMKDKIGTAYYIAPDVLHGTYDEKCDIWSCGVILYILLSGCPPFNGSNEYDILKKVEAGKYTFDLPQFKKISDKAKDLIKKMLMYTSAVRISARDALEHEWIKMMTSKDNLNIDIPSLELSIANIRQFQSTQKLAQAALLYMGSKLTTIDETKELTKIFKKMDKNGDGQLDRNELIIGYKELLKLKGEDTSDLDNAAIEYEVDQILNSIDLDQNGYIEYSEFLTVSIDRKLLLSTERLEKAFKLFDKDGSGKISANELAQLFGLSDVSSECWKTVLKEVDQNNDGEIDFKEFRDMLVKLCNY

Values without a mark were called inactive. For part of these data: Entries with a potency or affinity are not part of this list. Active and inactive are the calls of the source. Unless noted, no rule for the calls is given here.

Chain of Calcium-dependent protein kinase 1 (Plasmodium falciparum (isolate 3D7)) (P62344 whole entry, looked up): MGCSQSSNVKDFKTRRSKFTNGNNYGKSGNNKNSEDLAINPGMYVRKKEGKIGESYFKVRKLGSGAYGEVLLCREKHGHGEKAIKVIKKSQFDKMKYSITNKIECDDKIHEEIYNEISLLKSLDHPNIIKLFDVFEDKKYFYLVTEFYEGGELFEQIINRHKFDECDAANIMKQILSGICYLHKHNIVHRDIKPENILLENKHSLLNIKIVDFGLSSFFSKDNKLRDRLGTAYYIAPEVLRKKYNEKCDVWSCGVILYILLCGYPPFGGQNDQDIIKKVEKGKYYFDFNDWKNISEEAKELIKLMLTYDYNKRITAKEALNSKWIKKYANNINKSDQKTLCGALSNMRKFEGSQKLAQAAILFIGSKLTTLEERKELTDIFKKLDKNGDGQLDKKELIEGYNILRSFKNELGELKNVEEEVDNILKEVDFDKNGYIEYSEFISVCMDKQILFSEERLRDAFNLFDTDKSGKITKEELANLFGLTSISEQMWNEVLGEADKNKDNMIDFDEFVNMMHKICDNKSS
Chain of L-lactate dehydrogenase (Plasmodium falciparum (isolate CDC / Honduras)) (Q27743 whole entry, looked up): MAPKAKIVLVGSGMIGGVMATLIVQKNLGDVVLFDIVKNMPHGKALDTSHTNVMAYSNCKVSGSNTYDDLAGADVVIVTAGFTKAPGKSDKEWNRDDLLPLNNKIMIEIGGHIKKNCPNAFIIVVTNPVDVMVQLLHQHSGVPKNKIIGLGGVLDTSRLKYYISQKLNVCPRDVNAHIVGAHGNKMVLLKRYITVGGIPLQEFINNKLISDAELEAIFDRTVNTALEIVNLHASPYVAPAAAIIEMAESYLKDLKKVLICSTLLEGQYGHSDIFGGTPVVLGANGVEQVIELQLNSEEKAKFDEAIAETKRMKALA
Chain of Plasmodium falciparum protein kinase 6 (PK6, PF3D7_1337100) (Q8IDW1 1-305): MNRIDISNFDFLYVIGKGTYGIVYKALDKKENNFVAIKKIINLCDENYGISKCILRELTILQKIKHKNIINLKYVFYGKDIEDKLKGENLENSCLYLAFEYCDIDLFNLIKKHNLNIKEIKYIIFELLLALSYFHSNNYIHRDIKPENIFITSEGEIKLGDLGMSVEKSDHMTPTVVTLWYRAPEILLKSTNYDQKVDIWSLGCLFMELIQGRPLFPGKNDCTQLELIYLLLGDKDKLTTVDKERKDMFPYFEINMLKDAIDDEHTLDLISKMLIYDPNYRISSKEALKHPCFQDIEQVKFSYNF

The term inhibition denotes the relative decrease from the control value, in per cent. As for `Cc1ccc2nc(C)cc(NN=Cc3ccccc3F)c2c1`, the results for the growth inhibition in assay [1] and in assay [4] were 100% (active) and 97% (active), respectively. Further, the figures for the inhibition in assay [2] and in assay [3] were 36% and -3%, respectively. The result in assay [5], in assay [6], in assay [7] and in assay [8] was inactive.
Consider `CCCCCCCN1CC[C@@H](C[C@H](N)Cc2ccnc3ccc(OC)cc23)[C@@H](CC)C1`, for which the growth inhibition was 51% (active) in assay [1] and 91% (active) in assay [4]. The inhibition in assay [2] was 33%; in assay [3] it was -2%. Moreover, the result in assay [5], in assay [6], in assay [7] and in assay [8] was inactive.
For `COc1ccc(CCC(C)(C)NCC(O)c2cccc(C(F)(F)F)c2)cc1` (centres undefined), the growth inhibition in assay [1] is 98% (active); in assay [4], 99% (active). Besides, the inhibition in assay [2] is 26%; in assay [3], 3%. For the same molecule, the result in assay [5], in assay [6], in assay [7] and in assay [8] was inactive.
